Rows were chosen to be rich in hits. Some 1.9% of all compounds tested hit in one or more screens of this group.
PP1 inh = counter-screen for PP5 inhibitors: inhibitors of human PP1-alpha; P62136; purified PP1alpha, OMFP fluorescence; inhibition, % at 6.7 µM; hit rate 0.9% among 320,000; AID 2235;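 active means inhibition above the mean inhibition of all tested compounds plus 3 SD, computed separately for each screening campaign, cut at about 15% in these data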
Target sequence (P62136 whole entry, looked up): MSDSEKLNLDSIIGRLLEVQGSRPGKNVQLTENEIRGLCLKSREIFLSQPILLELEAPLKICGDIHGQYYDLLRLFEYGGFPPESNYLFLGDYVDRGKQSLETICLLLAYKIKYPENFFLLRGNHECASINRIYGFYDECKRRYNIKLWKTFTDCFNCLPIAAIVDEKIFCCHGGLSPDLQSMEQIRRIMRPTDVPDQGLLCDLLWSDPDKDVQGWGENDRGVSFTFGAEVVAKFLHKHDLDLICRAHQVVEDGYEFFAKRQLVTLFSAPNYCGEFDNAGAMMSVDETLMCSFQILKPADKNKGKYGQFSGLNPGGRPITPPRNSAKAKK
Cardio protect = modulators protecting cardiomyocytes from myocardial damage | hit rate 0.63% among 360,000 | protection from H2O2 cell death, % at 20 µM | AID 588492 | H9c2 cardiomyocytes, H2O2 injury protection, ATPLite, 2 h;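 active means compounds giving at least 50% protection of heart cells from peroxide-induced death in the single-dose screen, raw or plate-pattern-corrected value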
PP5 inh = PP5 (human) phosphatase inhibition | P53041 | purified PP5c, OMFP substrate fluorescence | inhibition, % at 6.7 µM | hit rate 0.18% among 320,000;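 active means inhibition above the campaign's mean inhibition across all tested compounds plus 3 SD, cut at about 9.5% in these data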
ATG4B inh = inhibitors of human ATG4B cysteine protease; hit rate 0.51% among 340,000; AID 504462; inhibition, % at 8.33 µM; ATG4B cleavage of LC3-PLA2, NBD-HPC fluorescence, 1 h; in the data active means inhibition above about 40%
Each line names hits and unclear results; the compound was inactive in the other large screens.

CC(C)(C)N1C(=O)Cc2c1nc(N)c1c(N)nc(N3CCCCC3CO)c(C#N)c21 (centres undefined)	PP5 inh 15
c1ccc(-c2ncc(-c3ccn[nH]3)s2)cc1	PP1 inh 16
C=CCOc1ccccc1CN1CCC(Oc2ccc(C(=O)N3CCCC3)cc2)CC1	none
CC(CCC(=O)O)C1CCC2C3CCC4C[C@H](O)CCC4(C)C3CC(=O)C12C (some centres undefined)	none
CCOC(=O)CNS(=O)(=O)c1cc(-c2n[nH]c(=O)c3ccccc23)ccc1C	Cardio protect 61 (no result: PP1 inh, PP5 inh)
O=c1cc(CN2CCN(S(=O)(=O)c3cccc(Cl)c3)CC2)c2ccc(O)cc2o1	Cardio protect 54 (no result: PP1 inh, PP5 inh)
CN(CC(=O)Nc1ccccc1Cl)C(=O)Cn1cnc2ccc(Cl)cc2c1=O	none
CSc1ccccc1NC(=O)COC(=O)Cn1cc(C(F)(F)F)ccc1=O	none
NC(=O)CC(NC(=O)c1cccc(Br)c1)c1ccc(N2CCN(c3ccc(F)cc3)CC2)c([N+](=O)[O-])c1 (centres undefined)	none
CC1CN(S(=O)(=O)c2cc(C(=O)NCCCN3CCCC3=O)ccc2Cl)CC(C)O1 (centres undefined)	none (no result: PP1 inh, PP5 inh)
S=c1[nH]nc(-c2ccccn2)n1/N=C/c1ccc(Br)s1	PP1 inh 17
COc1ccc(C(=O)NCCCOC(C)C)cc1OC1CCN(C(C)=O)CC1	none
S=C(NCc1ccccc1Cl)Nc1ccccc1Cl	none
COc1ccc(OC)c(/C=N\NC(=O)c2ccc(-c3ccccc3)cc2)c1	none (no result: PP1 inh, PP5 inh)
CC(C)CCN(C(=O)CNC(=O)c1ccco1)C(C(=O)NC1CCCCC1)c1ccco1 (centres undefined)	Cardio protect 52
CCC(c1nnnn1C(C)(C)CC)N(CCCO)Cc1cc2cc(C)cc(C)c2[nH]c1=O (centres undefined)	none (no result: PP1 inh, PP5 inh)
S=c1[nH]nc(-c2ccccn2)n1/N=C/c1ccc(-c2ccccc2Cl)o1	PP1 inh 15
CN(C)Cc1cc(O)c(CN(C)C)cc1O	Cardio protect 61
Oc1ccc(/C=N/N=C/c2ccc(O)c(O)c2)cc1O	Cardio protect 52
c1cc(-c2cc3nc(NC4CCCCC4)ccn3n2)ccc1OCCN1CCOCC1	none (no result: PP1 inh, PP5 inh, ATG4B inh)
O=C(Nc1cccc(-c2nc3ccccc3[nH]2)c1)c1cccc(NC(=O)c2ccco2)c1	PP1 inh 16
COc1ccc(-n2ncc3c(N4CCN(c5cc(C)ccc5C)CC4)ncnc32)cc1	PP1 inh 17
COc1ccc(C)cc1NC(=O)CN(Cc1nnc(-c2ccc(Cl)cc2)o1)C1CCCC1	PP1 inh 16
O=C(NC(=S)Nc1ccc(F)c(Cl)c1)C1CC1	none
CC(c1ccon1)N(C)C(=O)c1ccc2nc(Cc3cccc(Cl)c3)oc2c1 (centres undefined)	none
CC1(C)Cc2c(sc(NC(=O)COc3cccc4ccccc34)c2C#N)C(C)(C)N1	PP1 inh 15
CC(=O)Oc1ccc(Cl)cc1/C=C/c1ccc2ccccc2n1	none
CC1CCN(C(=O)CSc2nc(=O)n3ccccc3n2)CC1	none
Cc1ccc(NS(=O)(=O)c2cc(-c3n[nH]c(=O)c4ccccc34)ccc2C)cc1	Cardio protect 50
COc1ccc(S(=O)(=O)Nc2ccccc2C(=O)N2CCOCC2)cc1C	none
CCCC(c1nnnn1C(C)(C)CC)N(CCCO)Cc1cc2cc(C)cc(C)c2[nH]c1=O (centres undefined)	Cardio protect 59
COCCNC(=O)C1(C)Cc2c(-c3ccc(N(C)C)cc3)ccnc2O1 (centres undefined)	none (no result: PP1 inh, PP5 inh, ATG4B inh)
CC1=C(CC[C@@H](C)CO)OC2CC3C4CCC5CC(O)CCC5(C)C4CC(=O)C3(C)C12 (some centres undefined)	Cardio protect 50
O=C(Nc1ccccc1C(=O)O)c1cccc(NS(=O)(=O)c2ccc(Br)cc2)c1	none
Cc1nnsc1NC(=O)OCc1ccc(C(F)(F)F)cc1	PP1 inh 17
O=C(CN(c1cccc(Br)c1)S(=O)(=O)c1ccccc1)N/N=C/c1cc([N+](=O)[O-])ccc1O	PP1 inh 16
O=C(CNC(=O)c1ccccc1F)OCn1nnc2ccccc2c1=O	none
COc1ccccc1CN(C(=O)CNC(=O)c1ccco1)C(C(=O)NCC1CCCO1)c1ccccc1 (centres undefined)	Cardio protect 68
CC1CCCN(C(=O)CN2C(=O)NC(C)(c3ccc4ccccc4c3)C2=O)C1 (centres undefined)	none (no result: PP1 inh, PP5 inh)
Cc1ccc(-c2n[nH]c(=O)c3ccccc23)cc1S(=O)(=O)NCC1CCCO1 (centres undefined)	Cardio protect 71
CC(=O)c1ccccc1OCCCN1CCCCC1	Cardio protect 53
